# Assay results taken from the supplement of paper PMC8728848.
# This is one part of a sample in which the strongest signals are shown more often than they occur.
# Tests used:
# Experiment in all cases: glycan array binding signal (z-score within array); higher = stronger binding
# Settings in all cases: glycan notation: IUPAC condensed, linker removed
# [1] = target: Fuc(a1-2)Gal(b1-3)[Fuc(a1-4)]GlcNAc
# Summary of the method: (§1)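 Arrays were curated from the Consortium for Functional Glycomics database, 3228 in total, and kept only where the protein sequence was available. Binding is expressed as a within-array Z-score. This score was averaged across arrays of the same protein sequence at different concentrations or buffers and across linkers, and negative values can be read as non-binding.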
# [2] = target: Fuc(a1-3)[Gal(b1-4)]Glc6S
# Summary of the method: as §1
# [3] = target: Fuc(a1-3)[Gal(b1-4)]GlcNAc(b1-4)Gal(b1-4)[Fuc(a1-3)]GlcNAc
# Summary of the method: as §1
# [4] = target: Fuc(a1-3)[Gal3S(b1-4)]Glc6S
# Summary of the method: as §1
# [5] = target: Fuc(a1-3)[Gal3S(b1-4)]GlcNAc6S
# Summary of the method: as §1
# Gal(a1-6)Glc = target: Gal(a1-6)Glc
# Summary of the method: as §1
# Gal(b1-3)Gal = target: Gal(b1-3)Gal
# Summary of the method: as §1
# Gal(b1-4)Glc6S = target: Gal(b1-4)Glc6S
# Summary of the method: as §1
# [6] = target: Gal(b1-4)GlcNAc(b1-3)Gal(b1-4)[Fuc(a1-3)]GlcNAc(b1-3)Gal(b1-4)[Fuc(a1-3)]GlcNAc
# Summary of the method: as §1
# [7] = target: Gal(b1-4)GlcNAc(b1-6)Gal(b1-4)GlcNAc
# Summary of the method: as §1
# Gal3S(b1-3)GlcNAc = target: Gal3S(b1-3)GlcNAc
# Summary of the method: as §1
# [8] = target: Gal3S(b1-3)[Fuc(a1-4)]GlcNAc
# Summary of the method: as §1
# Gal3S6S(b1-4)GlcNAc6S = target: Gal3S6S(b1-4)GlcNAc6S
# Summary of the method: as §1
# Gal6S(b1-4)GlcNAc = target: Gal6S(b1-4)GlcNAc
# Summary of the method: as §1
# [9] = target: GlcNAc(b1-4)Gal(b1-4)GlcNAc
# Summary of the method: as §1
# [10] = target: Man(a1-2)Man(a1-3)[Man(a1-6)]Man(a1-6)[Man(a1-2)Man(a1-3)]Man(b1-4)GlcNAc(b1-4)GlcNAc
# Summary of the method: as §1
# [11] = target: Man(a1-3)[Man(a1-6)]Man(a1-6)[Man(a1-3)]Man
# Summary of the method: as §1
# [12] = target: Man(a1-3)[Man(a1-6)]Man(b1-4)GlcNAc(b1-4)GlcNAc
# Summary of the method: as §1
# [13] = target: Neu5Ac(a2-3)Gal(b1-3)GalNAc
# Summary of the method: as §1
# [14] = target: Neu5Ac(a2-3)Gal(b1-3)GalNAc(b1-3)Gal(b1-4)GlcNAc
# Summary of the method: as §1
# [15] = target: Neu5Ac(a2-3)Gal(b1-3)GlcNAc
# Summary of the method: as §1
# [16] = target: Neu5Ac(a2-3)Gal(b1-3)[Neu5Ac(a2-3)Gal(b1-4)]GlcNAc
# Summary of the method: as §1
# [17] = target: Neu5Ac(a2-3)Gal(b1-4)GlcNAc(b1-3)Gal(b1-4)GlcNAc
# Summary of the method: as §1
# [18] = target: Neu5Ac(a2-3)Gal(b1-4)[Fuc(a1-3)]GlcNAc6S
# Summary of the method: as §1
# [19] = target: Neu5Ac(a2-3)Gal6S(b1-4)[Fuc(a1-3)]GlcNAc
# Summary of the method: as §1
# [20] = target: Neu5Ac(a2-3)[GalNAc(b1-4)]Gal(b1-4)Glc
# Summary of the method: as §1
# [21] = target: Neu5Ac(a2-8)Neu5Ac(a2-8)Neu5Ac(a2-3)[GalNAc(b1-4)]Gal(b1-4)Glc
# Summary of the method: as §1
# [22] = target: Neu5Ac9Ac(a2-6)Gal(b1-4)GlcNAc
# Summary of the method: as §1
binder,measurement,setting,value
"L-Selectin (Homo sapiens), P14151 (protein) MIFPWKCQSTQRDLWNIFKLWGWTMLCCDFLAHHGTDCWTYHYSEKPMNWQRARRFCRDNYTDLVAIQNKAEIEYLEKTLPFSRSYYWIGIRKIGGIWTWVGTNKSLTEEAENWGDGEPNNKKNKEDCVEIYIKRNKDAGKWNDDACHKLKAALCYTASCQPWSCSGHGECVEIINNYTCNCDVGYYGPQCQFVIQCEPLEAPELGTMDCTHPLGNFSFSSQCAFSCSEGTNLTGIEETTCGPFGNWSSPEPTCQVIQCEPLSAPDLGIMNCSHPLASFSFTSACTFICSEGTELIGKKKTICESSGIWSNPSPICQKLDKSFSMIKEGDYNPLFIPVAVMVTAFSGLAFIIWLARRLKKGKKSKRSMNDPY",glycan array binding signal (z-score),[1],-0.36
same,glycan array binding signal (z-score),[2],0.137
same,glycan array binding signal (z-score),[3],-0.145
same,glycan array binding signal (z-score),[4],6.9
same,glycan array binding signal (z-score),[5],8.15
same,glycan array binding signal (z-score),Gal(a1-6)Glc,0.48
same,glycan array binding signal (z-score),Gal(b1-3)Gal,-0.315
same,glycan array binding signal (z-score),Gal(b1-4)Glc6S,0.942
same,glycan array binding signal (z-score),[6],-0.38
same,glycan array binding signal (z-score),[7],-0.336
same,glycan array binding signal (z-score),Gal3S(b1-3)GlcNAc,-0.333
same,glycan array binding signal (z-score),[8],3.08
same,glycan array binding signal (z-score),Gal3S6S(b1-4)GlcNAc6S,4.59
same,glycan array binding signal (z-score),Gal6S(b1-4)GlcNAc,-0.078
same,glycan array binding signal (z-score),[9],0.119
same,glycan array binding signal (z-score),[10],-0.024
same,glycan array binding signal (z-score),[11],-0.198
same,glycan array binding signal (z-score),[12],-0.246
same,glycan array binding signal (z-score),[13],0.005
same,glycan array binding signal (z-score),[14],-0.116
same,glycan array binding signal (z-score),[15],-0.147
same,glycan array binding signal (z-score),[16],-0.044
same,glycan array binding signal (z-score),[17],-0.338
same,glycan array binding signal (z-score),[18],9.18
same,glycan array binding signal (z-score),[19],-0.028
same,glycan array binding signal (z-score),[20],-0.363
same,glycan array binding signal (z-score),[21],-0.314
same,glycan array binding signal (z-score),[22],0.073
